Whole data set: some 33,000 sequences, median “normalized occupancy” near 0.075, cut for the highest 2% near 0.095. Only a selection was taken, and the highest values are over-represented in it overall.
Molecular target: MaxL homodimer (Homo sapiens, UniProt P61244 1-160)
Experiment: universal protein-binding microarray (PBM); PBS-based mixture, 10 nM His-tagged protein dimer, 2% milk, 200 ng/uL BSA, 50 ng/uL salmon testes DNA, 0.02% TX-100; detection with Alexa 488 anti-His antibody;; high values mean tight binding
Conditions: protein: recombinant; tags: C-terminal His-tag (pET21a); chain copies: 2; dsDNA, one strand shown
Procedure, shortened: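 His-tagged protein dimer at 10 nM was bound to Agilent 4 x 44 K 'all 10-mer' universal arrays and detected with 10 ng/μL fluorophore-conjugated anti-His antibody on a GenePix 4400A, giving an intensity per 8-mer. Binding occupancy normalises each intensity to the top-ranked one.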

Sequence of MaxL homodimer (P61244 whole entry): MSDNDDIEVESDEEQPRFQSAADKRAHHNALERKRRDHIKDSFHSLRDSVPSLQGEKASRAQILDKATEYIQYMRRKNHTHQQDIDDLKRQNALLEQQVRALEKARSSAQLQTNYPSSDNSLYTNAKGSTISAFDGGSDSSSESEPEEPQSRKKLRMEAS

Sequence | binding signal
ATCCATGC | 0.0942 normalized occupancy
ACCGTGAT | 0.0871 normalized occupancy
AAATGTGG | 0.088 normalized occupancy
AAGAGGCA | 0.0761 normalized occupancy
CTCATGAC | 0.0906 normalized occupancy
AGTGGGTG | 0.0863 normalized occupancy
ACCCGCTG | 0.0761 normalized occupancy
CACACCCA | 0.0877 normalized occupancy
CTATGTAC | 0.0847 normalized occupancy
AAGGCATG | 0.0988 normalized occupancy
ACATGGCA | 0.0904 normalized occupancy
CTCCACCA | 0.075 normalized occupancy
TCTCACAA | 0.0786 normalized occupancy
ACTTGGTA | 0.0735 normalized occupancy
AACACGGT | 0.0777 normalized occupancy
CGCATCTC | 0.0769 normalized occupancy
GTCAAGGA | 0.0749 normalized occupancy
GCGACAGA | 0.0794 normalized occupancy
CCGCGTAA | 0.0729 normalized occupancy
AACGTGAA | 0.0849 normalized occupancy
CGACCTCG | 0.0723 normalized occupancy
GTACGTGA | 0.078 normalized occupancy

Sequence | binding signal
CGACATTC | 0.0758 normalized occupancy
ACAACACA | 0.0849 normalized occupancy
CATACGGG | 0.0812 normalized occupancy
ACTTGTAC | 0.0751 normalized occupancy
ACGAAAAG | 0.0718 normalized occupancy
CAGGCATA | 0.0804 normalized occupancy
CCATGTGA | 0.154 normalized occupancy
CGTGCTCC | 0.085 normalized occupancy
ACCATGTA | 0.0876 normalized occupancy
CATCTCAA | 0.0793 normalized occupancy
ACATCCCG | 0.0795 normalized occupancy
ACCTTATG | 0.0812 normalized occupancy
AAATAGCA | 0.0843 normalized occupancy
GCACGTGA | 0.36 normalized occupancy
CCATAGCC | 0.0762 normalized occupancy
AGCGTTGG | 0.0764 normalized occupancy
AAGCACGT | 0.102 normalized occupancy
CATGGCTA | 0.0864 normalized occupancy
CCGTGCCA | 0.0772 normalized occupancy
ATCATGCG | 0.105 normalized occupancy
ACGTCGTC | 0.0822 normalized occupancy
AAGGTGCT | 0.0733 normalized occupancy

Sequence | binding signal
GAGTGGCC | 0.073 normalized occupancy
ATTGTCTG | 0.0774 normalized occupancy
ATTATTCG | 0.0765 normalized occupancy
GAATGTGA | 0.0817 normalized occupancy
AATCACGC | 0.0974 normalized occupancy
AGTTCTAC | 0.0751 normalized occupancy
CGCGGGAC | 0.0733 normalized occupancy
AAACGTGG | 0.123 normalized occupancy
ATTACCTA | 0.0784 normalized occupancy
AAACGTAG | 0.0771 normalized occupancy
GGCGTGTA | 0.0895 normalized occupancy
ACTTACAA | 0.0743 normalized occupancy
GAGATGGA | 0.0798 normalized occupancy
ATACCACG | 0.0991 normalized occupancy
AAAGCATG | 0.104 normalized occupancy
CGCGTGAC | 0.134 normalized occupancy
ATGCCACG | 0.101 normalized occupancy
AGTCATGC | 0.096 normalized occupancy
GATCACGC | 0.0977 normalized occupancy
ACGTGCCG | 0.0929 normalized occupancy
GTTGAGAA | 0.076 normalized occupancy
AGCATTGA | 0.0777 normalized occupancy

Sequence | binding signal
ATTGGCGC | 0.0745 normalized occupancy
GATGCTAC | 0.081 normalized occupancy
TCGTGGAA | 0.0835 normalized occupancy
CATGCTGG | 0.125 normalized occupancy
TGCGCCCA | 0.0758 normalized occupancy
ATATGCAC | 0.092 normalized occupancy
AGTGAAAG | 0.0743 normalized occupancy
GCGTGCAC | 0.109 normalized occupancy
AAATGTTG | 0.0794 normalized occupancy
CGATGCCC | 0.0786 normalized occupancy
GTAGTCTA | 0.0723 normalized occupancy
ACGGCACC | 0.0742 normalized occupancy
TACAGACA | 0.0803 normalized occupancy
AAATATAC | 0.0881 normalized occupancy
AGTGTTCA | 0.0774 normalized occupancy
TCTTATCA | 0.0736 normalized occupancy
GCATATGA | 0.0934 normalized occupancy
CACGTCCG | 0.0797 normalized occupancy
TCCGAAAA | 0.0774 normalized occupancy
GCAAGGTA | 0.0757 normalized occupancy

From article PMC4242493, “Sequence specificity incompletely defines the genome-wide occupancy of Myc”
